Measured values from PubChem BioAssay AID1028 (SRMLSC, 2008).
Potency and affinity values are given separately. Active and inactive are the calls of the source.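 How the source made its calls: active means enzyme inhibitor confirmed by dose series, half-maximal inhibitory concentration at most 40 µM; inactive means the rest.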

Target: diphosphomevalonate decarboxylase (Streptococcus pneumoniae D39) (UniProt Q9FD53)
Test: diphosphomevalonate decarboxylase inhibitor confirmation – biochemical, cuvette format, coupled NADH fluorescence (AID 1028)
Conditions: purified DPM-DC, rate, at 50 µM, hits give high values

inhibition, inactive:
COc1ccc2oc(-c3ccc(C)cc3)nc2c1 -3.06%, O=C(c1ccccc1-n1sc2ccccc2c1=O)N1CCCCC1 16.1%, CCN(CC)C(=O)c1ccccc1-n1sc2ccccc2c1=O 14.9%, Cc1ccccc1-c1nc2ccccc2o1 1.75%, COc1ccc2oc(-c3ccc([N+](=O)[O-])cc3)nc2c1 1.63%, COc1ccc2oc(-c3cccc(N)c3)nc2c1 -0.79%, Cc1ccccc1-c1nc2cccc(N)c2o1 -2.22%, COc1ccc2oc(-c3cccc(C)c3)nc2c1 2.37%, Nc1ccc2oc(-c3cccc(F)c3)nc2c1 10.4%, COc1ccc(OC)c(-c2nc3cc(OC)ccc3o2)c1 2.12%, COc1ccccc1-c1nc2ccccc2o1 6.39%, CCCN(CCC)C(=O)c1ccccc1-n1sc2ccccc2c1=O 14.3%, COc1ccc2nc(-c3cc(C)ccc3C)oc2c1 1.13%, c1ccc(-c2nc3ccccc3o2)cc1 2.96%, Cc1ccc(C)c(-c2nc3c(N)cccc3o2)c1 6.19%, COc1ccc(OC)c(-c2nc3cc(N)ccc3o2)c1 10.3%, COc1ccc2nc(-c3ccc(C)cc3)oc2c1 5.23%, Cc1ccc(-c2nc3ccccc3o2)cc1 7.2%, Cc1ccc(-c2nc3ccccc3o2)cc1F 9.15%, COc1ccc2oc(-c3ccc(F)cc3)nc2c1 1.68%
